# Tested on: ALK
# Settings: concentration: 1 μM, replicates: in singlicate; n = 1
# 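Further: KINOMEscan kinase panel screen.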
row,SMILES,%Inh [%]
1,O=C(Nc1ccc2c(c1)OCO2)NC1CCN(c2ccnc(NCc3ccc(F)cc3)n2)CC1 [GSK1379859],9
2,O=C(Nc1n[nH]c2cc(-c3ccccc3F)ccc12)C1CC1 [SB-733371],0
3,Cc1ccccc1COc1cc(-n2cnc3cc(Cl)ccc32)sc1C(N)=O [GW813349],23
4,Cc1nnc(-c2ccc(C)c(-c3ccc(C(=O)O)cc3)c2)o1 [GW608005],1
5,COc1ccc(-c2cc3c(C)nc(N)nc3n([C@H]3CC[C@H](O)CC3)c2=O)cn1,0
6,CCC(=O)c1c(-c2ccccc2)c2cc(Cl)ccc2c(=O)n1Cc1cc(S(C)(=O)=O)n(CC(F)F)n1,0
7,CC(C)(C)c1ccc(C(=O)Nc2cn3cc(-c4ccccc4)ccc3n2)cc1,0
8,Cc1c(Cn2c(C)nn3c(=O)cc(N4CCO[C@H](C)C4)nc23)cccc1C(F)(F)F [GSK2373690],22
9,COc1cccc(C2=C(Nc3cccc(C(=O)O)c3)C(=O)NC2=O)c1 [SB-390770],0
10,COc1cc2ncn(-c3cc(OCc4ccncc4)c(C(N)=O)s3)c2cc1OC [GSK336313],20
11,COc1ccc(-c2coc3ccc(-c4nnc(SCc5cccc(C#N)c5)o4)cc23)cc1,0
12,Nc1nc(-c2ccccc2F)c(-c2ccnc3ccccc23)s1 [GW560459],31
13,COC(=O)c1c(-c2ccccc2)c2cc(Br)ccc2c(=O)n1Cc1ccc(NC(=O)CCC(=O)O)cc1,52
14,COC(=O)c1c(-c2ccccc2)c2cc(Br)ccc2c(=O)n1Cc1ccc(S(C)(=O)=O)cc1,52
15,CCc1nc(-c2cccc(C)c2)c(-c2ccncc2)s1,0
16,COc1cc(Nc2ccnc3ccc(C(F)(F)F)cc23)cc(OC)c1OC [GW577382],22
17,COC(=O)c1c(-c2ccccc2)c2cc(C)ccc2c(=O)n1Cc1ccccc1,0
18,CN1C(=O)C(Nc2ccccc2)=C(c2ccccc2)C1=O [SB-300079],7

row,SMILES,%Inh [%]
1,CCC(=O)c1c(-c2ccccc2)c2cc(Cl)ccc2c(=O)n1Cc1cc(C(=O)NC2CC2)n(C)n1,32
2,Nc1ncnc2c1ncn2-c1ccc(Cl)cc1 [AH2635],0
3,Cc1cccc(-c2cc(-c3c[nH]nc3-c3ccccn3)ccn2)c1 [GW679395],30
4,CN1C(=O)C(Nc2cc(Cl)c(O)c(Cl)c2)=C(c2ccc(Cl)cc2)C1=O [SB-404321],48
5,COc1cc2nccc(Nc3cccc(Oc4ccccc4)c3)c2cc1OC.Cl [GW284543],1
6,CCCC(=O)Nc1n[nH]c2ncc(-c3cccc4ccccc34)cc12 [SB-642057],29
7,COc1cccc(C2=C(N(C)c3ccccc3)C(=O)NC2=O)c1 [SB-334865],24
8,COc1ccc(-c2cc3c(C)nc(N)nc3n([C@H]3CC[C@H](OCCO)CC3)c2=O)cn1,0
9,Nc1ncnc2c1ncn2-c1cccc(F)c1 [SKF-97560],43
10,CN(C)c1cc(-c2ccc3c(N)n[nH]c3c2)nc(N)n1 [GSK2219329],0
11,COc1ccc(-n2cnc3c(N)ncnc32)cc1 [SKF-97236],0
12,Cn1c(=O)c(F)c(Nc2ccc(I)cc2F)c2c(=O)n(OC[C@H](O)CO)cnc21,0
13,COc1cc(Nc2nccc(N3CCC(NC(=O)C(C)c4ccc(Cl)cc4)C3)n2)cc(OC)c1OC (stereo not drawn) [GSK1379757],22
14,COc1cc2ncn(-c3cc(OCCCc4ccccc4)c(C(N)=O)s3)c2cc1OC [GSK205189],0
15,Cc1cccc(-c2nc(Nc3ccc4c(cnn4C)c3)c3ccccc3n2)n1 [GW876731],0
16,Nc1nc(N)c2nc(-c3ccccc3)[nH]c2n1 [SKF-12778],0
17,Cl.c1ccc(Cn2cnc3cc(Nc4ncnc5ccccc45)ccc32)cc1 [GW272142],21
18,Nc1nccc2scc(-c3ccc4c(c3)CCN4C(=O)Cc3ccccc3)c12 [GSK2576924],0
